Records with an inconclusive call do not appear. Values without a mark were called inactive. Calls come from the whole dose curve; as a rule, active = well fitted inhibition curve with a large enough effect; inconclusive = small, poorly fitted or top-dose-only effect; inactive = flat fitted curve, though single readings scatter.
% is set by controls: 0 for no effect and ±100 for the full control effect.

The target in this assay is Calcium and integrin-binding protein 1 (Homo sapiens) (UniProt Q99828). Put plainly: Primary qHTS for Identification of Calcium Integrin Binding Protein 1 (CIB1) Competitor (AID 1508620). Note: top concentration of the series differs between compounds. The settings on record: CIB1-GST / FITC-alphaIIb peptide fluorescence polarization; series mostly up to 114 µM; activity change, negative = inhibition: at the top concentration. Put shortly: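 Fluorescence polarization competition: GST-tagged CIB1 (1 uM final) preincubated with compound 15 min at room temperature, then FITC-labelled alphaIIb peptide (100 nM final) added. After 15 min at room temperature, polarization read at Ex 480/Em 540.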
Chain of Calcium and integrin-binding protein 1 (Homo sapiens) (Q99828 whole entry, looked up): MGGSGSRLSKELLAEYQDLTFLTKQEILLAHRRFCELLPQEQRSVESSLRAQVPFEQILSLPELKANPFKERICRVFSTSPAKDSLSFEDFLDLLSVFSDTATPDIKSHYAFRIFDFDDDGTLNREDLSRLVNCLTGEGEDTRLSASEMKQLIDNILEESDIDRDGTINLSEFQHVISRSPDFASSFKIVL
For orientation: qHTS replaces the single test concentration by a dilution series.
With `O=C(O)C(=O)Nc1cccc(-c2nn[nH]n2)c1`, the “activity change, negative = inhibition” value is -1.56%.
The same measure for `C/C(=N\O)[C@@H](C)NCC(C)(C)CN[C@H](C)/C(C)=N/O`: -0.8%.
As for `C#Cc1ccc(-c2ccccc2F)cc1`, the figure is -3.47%; as for `CC(=O)c1ccc(O)c(C(N)=O)c1`, -2.38%; as for `Cc1ccc2c(Cl)cc(Cl)c(O)c2n1`, -2.78%.
The same measure for `CC(=O)O[C@@H]1CC2C3CCc4cc(OC(=O)c5ccccc5)ccc4C3CCC2(C)[C@H]1OC(C)=O` (some centres not stated): 3.4%; for `Nc1ccc(C(=O)OCC(O)CO)cc1` (configuration not stated): 1.08%.
For the compound `O=C1OC2(c3ccccc31)c1cc(I)c(O)c(I)c1Oc1c2cc(I)c(O)c1I`, the “activity change, negative = inhibition” value was 7.59%.
The same measure for `CN1Cc2cc(C(=O)N3CCC(C4CCNCC4)CC3)ccc2NC(CC(=O)O)C1=O` (configuration not stated): -2.39%; for `NCC[C@H](O)C(=O)N[C@@H]1C[C@H](N)[C@@H](O[C@H]2O[C@H](CN)[C@@H](O)[C@H](O)[C@@H]2O)[C@H](O)[C@@H]1O[C@H]1O[C@H](CO)[C@@H](O)[C@H](N)[C@@H]1O`: 3.05% [at 1.07 µM].
The same measure for `CCOc1c(N2CCOCC2)cnn(C)c1=O`: 2.35%; for `COc1cc(S(N)(=O)=O)cc(C(=O)O)c1OC`: -3.07%; for `CC1CC(=O)NN=C1c1ccc(NCC(C)(C)NCC(O)COc2cc(Cl)ccc2C#N)cc1` (configuration not stated): 3.31%.
As for `NC(=O)COCCN1CCN(C(c2ccccc2)c2ccc(Cl)cc2)CC1` (configuration not stated), the figure is -1%; as for `CO/N=C(\C(=O)O)c1csc(NC(=O)CCl)n1`, 1.44%.
Regarding `C1N2CN3CN1CN(C2)C3`, the “activity change, negative = inhibition” value is 8.97%.
As to `CC(C)C(=O)Nc1cccc(C(F)(F)F)c1`, the “activity change, negative = inhibition” value is -1.94%.
The same measure for `CCCC(=O)OCOC(=O)C1=C(C)NC(C)=C(C(=O)OC)C1c1cccc(Cl)c1Cl` (configuration not stated): -0.779%; for `O=C(O)c1ccc(OCCN2CCCCC2)cc1`: -4.6%; for `CC(COc1ccccc1)NN` (configuration not stated): -2.87%.
For `Cc1coc2ccccc2c1=O`, the “activity change, negative = inhibition” value was -2.12%.
`C=CCOc1cc(Cl)ccc1C(=O)NCCN(CC)CC`: the “activity change, negative = inhibition” value was 2.56%.
The same measure for `CC(C)=CCC/C(C)=C/CC/C(C)=C/CCC(=O)OC/C=C(\C)CCC=C(C)C`: 5.8%; for `CCn1ccc(NS(=O)(=O)c2ccc(N)cc2)nc1=O`: 3.11%.
The same measure for `N#CSCC(=O)O`: -3.32%; for `O=C(Oc1ccccc1)c1cccc(C(=O)Oc2ccccc2)c1`: -5.04% [at 228 µM]; for `CC(=O)N[C@@H](CCC(N)=O)C(=O)O`: 0.345%.
As for `CCC1(c2cnc[nH]2)Cc2ccccc2C1`, the figure is -2.62%.
Take `CCN1CCN(C(=O)N[C@@H](C(=O)N[C@@H]2C(=O)N3[C@@H]2SC(C)(C)[C@H]3C(=O)O)c2ccccc2)C(=O)C1=O`: the “activity change, negative = inhibition” value was -1.01%.
The same measure for `COC(=O)/C=C\C(=O)OC`: -7.43%; for `CCCC(CCC)(C(=O)OCC)C(=O)OCC`: -0.99%.
The same measure for `CCc1cc(S(=O)(=O)O)c2cc(C(C)C)cccc1-2`: -5.34%.
As for `C1=CC2C3C=CC(C3)C2C1` (configuration not stated), the figure is -4.87% [at 228 µM]; as for `COc1ccc(/C(C)=C/C(=O)O)c(OC)c1`, -1.1%.
`O=C1c2ccccc2CCc2ccccc21`: the “activity change, negative = inhibition” value is 5.37%.
The same measure for `COc1cc(C=O)ccc1O`: -5.23%; for `COC(=O)c1cc(S(N)(=O)=O)ccc1OC`: 1.16%.

For the origin of these results see PubChem BioAssay (NCATS).
